# Reference: article PMC11006913
# Where a chain is given by its changes, count along the chain named.
# Columns and labels:
# Experiment in all cases: PBM; 200 nM protein, PBS
# Conditions in all cases: dsDNA, one strand shown
# VENTX [1] = target: T1, VENTX (Homo sapiens, UniProt O95231 78-163, R121Q)
# T1 sequence: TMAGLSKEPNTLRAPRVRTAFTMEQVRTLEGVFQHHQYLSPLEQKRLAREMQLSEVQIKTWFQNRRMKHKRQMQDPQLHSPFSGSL
# VENTX [2] = target: T2, VENTX (Homo sapiens, UniProt O95231 78-163)
# T2 sequence: T1 sequence with Q44R
# HOXB9 [3] = target: HOXB9 (Homo sapiens, UniProt P17482 171-250, T197M)
# Chain of HOXB9 (Homo sapiens, UniProt P17482 171-250, T197M) (P17482 171-250 T197M): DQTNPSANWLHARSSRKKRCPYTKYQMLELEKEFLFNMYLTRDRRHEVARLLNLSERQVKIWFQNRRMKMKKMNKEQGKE
# HOXA7 [4] = target: HOXA7 (Homo sapiens, UniProt P31268 116-202)
# Chain of HOXA7 (Homo sapiens, UniProt P31268 116-202) (P31268 116-202): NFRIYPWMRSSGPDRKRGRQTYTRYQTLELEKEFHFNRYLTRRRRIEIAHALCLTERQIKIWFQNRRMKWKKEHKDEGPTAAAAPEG
# VENTX [5] = target: T3, VENTX (Homo sapiens, UniProt O95231 78-163, Y115F)
# T3 sequence: T1 sequence with Y38F, Q44R
# HOXB9 [6] = target: HOXB9 (Homo sapiens, UniProt P17482 171-250)
# Chain of HOXB9 (Homo sapiens, UniProt P17482 171-250) (P17482 171-250): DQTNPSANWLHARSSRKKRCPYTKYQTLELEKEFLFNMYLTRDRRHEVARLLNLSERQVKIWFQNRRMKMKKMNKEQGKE
# MSX2 [7] = target: MSX2 (Homo sapiens, UniProt P35548 130-214, R199I)
# Chain of MSX2 (Homo sapiens, UniProt P35548 130-214, R199I) (P35548 130-214 R199I): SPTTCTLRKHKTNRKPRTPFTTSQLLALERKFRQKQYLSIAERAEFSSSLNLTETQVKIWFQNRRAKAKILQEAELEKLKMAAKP
# MSX2 [8] = target: MSX2 (Homo sapiens, UniProt P35548 130-214)
# Chain of MSX2 (Homo sapiens, UniProt P35548 130-214) (P35548 130-214): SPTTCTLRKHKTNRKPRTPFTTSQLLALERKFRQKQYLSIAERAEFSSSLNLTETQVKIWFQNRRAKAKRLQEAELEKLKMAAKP
# PROP1 [9] = target: PROP1 (Homo sapiens, UniProt O75360 56-141)
# Chain of PROP1 (Homo sapiens, UniProt O75360 56-141) (O75360 56-141): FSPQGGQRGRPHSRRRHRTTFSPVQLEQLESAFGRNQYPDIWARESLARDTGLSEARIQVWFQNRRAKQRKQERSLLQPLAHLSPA
# PROP1 [10] = target: PROP1 (Homo sapiens, UniProt O75360 56-141, R99H)
# Chain of PROP1 (Homo sapiens, UniProt O75360 56-141, R99H) (O75360 56-141 R99H): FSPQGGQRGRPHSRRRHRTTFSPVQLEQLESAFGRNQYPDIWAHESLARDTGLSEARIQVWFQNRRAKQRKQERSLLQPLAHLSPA
# HOXB9 [11] = target: HOXB9 (Homo sapiens, UniProt P17482 171-250, R186Q)
# Chain of HOXB9 (Homo sapiens, UniProt P17482 171-250, R186Q) (P17482 171-250 R186Q): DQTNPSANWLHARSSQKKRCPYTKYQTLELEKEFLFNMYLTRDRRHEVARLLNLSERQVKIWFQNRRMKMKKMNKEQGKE
# PROP1 [12] = target: PROP1 (Homo sapiens, UniProt O75360 56-141, F88S)
# Chain of PROP1 (Homo sapiens, UniProt O75360 56-141, F88S) (O75360 56-141 F88S): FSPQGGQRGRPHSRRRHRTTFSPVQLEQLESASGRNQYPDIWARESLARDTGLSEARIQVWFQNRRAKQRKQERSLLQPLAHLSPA
# MSX2 [13] = target: MSX2 (Homo sapiens, UniProt P35548 130-214, F161Y)
# Chain of MSX2 (Homo sapiens, UniProt P35548 130-214, F161Y) (P35548 130-214 F161Y): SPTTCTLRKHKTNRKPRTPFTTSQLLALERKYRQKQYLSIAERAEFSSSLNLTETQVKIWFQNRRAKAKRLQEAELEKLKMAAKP
# HOXA7 [14] = target: HOXA7 (Homo sapiens, UniProt P31268 116-202, W177C)
# Chain of HOXA7 (Homo sapiens, UniProt P31268 116-202, W177C) (P31268 116-202 W177C): as the sequence (P31268 116-202) above, with W62C counted along it
# HOXA4 [15] = target: HOXA4 (Homo sapiens, UniProt Q00056 201-287, W262R)
# Chain of HOXA4 (Homo sapiens, UniProt Q00056 201-287, W262R) (Q00056 201-287 W262R): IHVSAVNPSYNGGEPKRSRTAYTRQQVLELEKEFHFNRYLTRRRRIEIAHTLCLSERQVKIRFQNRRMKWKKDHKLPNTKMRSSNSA
# PRRX1 [16] = target: PRRX1 (Homo sapiens, UniProt P54821 80-166, F113S)
# Chain of PRRX1 (Homo sapiens, UniProt P54821 80-166, F113S) (P54821 80-166 F113S): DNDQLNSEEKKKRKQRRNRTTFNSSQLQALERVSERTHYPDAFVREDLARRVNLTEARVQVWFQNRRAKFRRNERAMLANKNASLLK
# HOXA4 [17] = target: HOXA4 (Homo sapiens, UniProt Q00056 201-287, R217L)
# Chain of HOXA4 (Homo sapiens, UniProt Q00056 201-287, R217L) (Q00056 201-287 R217L): as the sequence (Q00056 201-287 W262R) above, with R17L, R62W counted along it
# HOXA4 [18] = target: HOXA4 (Homo sapiens, UniProt Q00056 201-287)
# Chain of HOXA4 (Homo sapiens, UniProt Q00056 201-287) (Q00056 201-287): as the sequence (Q00056 201-287 W262R) above, with R62W counted along it
# HOXA4 [19] = target: HOXA4 (Homo sapiens, UniProt Q00056 201-287, W262F)
# Chain of HOXA4 (Homo sapiens, UniProt Q00056 201-287, W262F) (Q00056 201-287 W262F): as the sequence (Q00056 201-287 W262R) above, with R62F counted along it
# PRRX1 [20] = target: PRRX1 (Homo sapiens, UniProt P54821 80-166)
# Chain of PRRX1 (Homo sapiens, UniProt P54821 80-166) (P54821 80-166): as the sequence (P54821 80-166 F113S) above, with S34F counted along it
# HOXC9 [21] = target: HOXC9 (Homo sapiens, UniProt P31274 178-260, K195R)
# Chain of HOXC9 (Homo sapiens, UniProt P31274 178-260, K195R) (P31274 178-260 K195R): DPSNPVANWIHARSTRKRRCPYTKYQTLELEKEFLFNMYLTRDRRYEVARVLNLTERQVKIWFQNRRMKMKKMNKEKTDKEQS
# HOXC9 [22] = target: HOXC9 (Homo sapiens, UniProt P31274 178-260)
# Chain of HOXC9 (Homo sapiens, UniProt P31274 178-260) (P31274 178-260): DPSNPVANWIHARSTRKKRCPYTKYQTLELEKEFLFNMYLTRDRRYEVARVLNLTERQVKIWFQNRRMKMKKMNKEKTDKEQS
# HOXC9 [23] = target: HOXC9 (Homo sapiens, UniProt P31274 178-260, R193K)
# Chain of HOXC9 (Homo sapiens, UniProt P31274 178-260, R193K) (P31274 178-260 R193K): as the sequence (P31274 178-260) above, with R16K counted along it
# HOXC9 [24] = target: HOXC9 (Homo sapiens, UniProt P31274 178-260, R222W)
# Chain of HOXC9 (Homo sapiens, UniProt P31274 178-260, R222W) (P31274 178-260 R222W): as the sequence (P31274 178-260) above, with R45W counted along it
# SIX6 [25] = target: T4, SIX6 (Homo sapiens, UniProt O95475 114-200, L167I)
# T4 sequence: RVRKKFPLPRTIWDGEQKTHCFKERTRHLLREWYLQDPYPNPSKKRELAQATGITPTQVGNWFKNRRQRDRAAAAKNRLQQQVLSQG
# SIX6 [26] = target: T5, SIX6 (Homo sapiens, UniProt O95475 114-200, L143V)
# T5 sequence: T4 sequence with L30V, I54L
# SIX6 [27] = target: T6, SIX6 (Homo sapiens, UniProt O95475 114-200, H141N)
# T6 sequence: T4 sequence with H28N, I54L
# SIX6 [28] = target: T7, SIX6 (Homo sapiens, UniProt O95475 114-200, T165P)
# T7 sequence: T4 sequence with T52P, I54L
# SIX6 [29] = target: T8, SIX6 (Homo sapiens, UniProt O95475 114-200, L167M)
# T8 sequence: T4 sequence with I54M
# SIX6 [30] = target: T9, SIX6 (Homo sapiens, UniProt O95475 114-200, L143M)
# T9 sequence: T4 sequence with L30M, I54L
# SIX6 [31] = target: T10, SIX6 (Homo sapiens, UniProt O95475 114-200, L143I)
# T10 sequence: T4 sequence with L30I, I54L
# SIX6 [32] = target: T11, SIX6 (Homo sapiens, UniProt O95475 114-200, T165G)
# T11 sequence: T4 sequence with T52G, I54L
# SIX6 [33] = target: T12, SIX6 (Homo sapiens, UniProt O95475 114-200, T139Q)
# T12 sequence: T4 sequence with T26Q, I54L
# SIX6 [34] = target: T13, SIX6 (Homo sapiens, UniProt O95475 114-200, T165A)
# T13 sequence: T4 sequence with T52A, I54L
# SIX6 [35] = target: T14, SIX6 (Homo sapiens, UniProt O95475 114-200, L167V)
# T14 sequence: T4 sequence with I54V
# SIX6 [36] = target: T15, SIX6 (Homo sapiens, UniProt O95475 114-200)
# T15 sequence: T4 sequence with I54L
# SIX6 [37] = target: T16, SIX6 (Homo sapiens, UniProt O95475 114-200, T165I)
# T16 sequence: T4 sequence with T52I, I54L
# ALX1 [38] = target: ALX1 (Homo sapiens, UniProt Q15699 118-204, L144V)
# Chain of ALX1 (Homo sapiens, UniProt Q15699 118-204, L144V) (Q15699 118-204 L144V): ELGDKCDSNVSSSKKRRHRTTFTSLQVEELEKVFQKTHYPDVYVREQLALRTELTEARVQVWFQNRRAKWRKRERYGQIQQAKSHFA
# ALX1 [39] = target: ALX1 (Homo sapiens, UniProt Q15699 118-204, L144R)
# Chain of ALX1 (Homo sapiens, UniProt Q15699 118-204, L144R) (Q15699 118-204 L144R): as the sequence (Q15699 118-204 L144V) above, with V27R counted along it
# ALX1 [40] = target: ALX1 (Homo sapiens, UniProt Q15699 118-204)
# Chain of ALX1 (Homo sapiens, UniProt Q15699 118-204) (Q15699 118-204): as the sequence (Q15699 118-204 L144V) above, with V27L counted along it
sequence,measurement,setting,value
AAGTAAAC,binding signal,VENTX [1],"9.37 upbm affinity estimate (log intensity, higher = more binding, comparable within an allelic series)"
same,binding signal,VENTX [2],"9.73 upbm affinity estimate (log intensity, higher = more binding, comparable within an allelic series)"
CCCGGACG,binding signal,VENTX [1],"7.96 upbm affinity estimate (log intensity, higher = more binding, comparable within an allelic series)"
same,binding signal,HOXB9 [3],"8.39 upbm affinity estimate (log intensity, higher = more binding, comparable within an allelic series)"
same,binding signal,VENTX [2],"7.88 upbm affinity estimate (log intensity, higher = more binding, comparable within an allelic series)"
same,binding signal,HOXA7 [4],"8.42 upbm affinity estimate (log intensity, higher = more binding, comparable within an allelic series)"
same,binding signal,VENTX [5],"8.04 upbm affinity estimate (log intensity, higher = more binding, comparable within an allelic series)"
same,binding signal,HOXB9 [6],"8.49 upbm affinity estimate (log intensity, higher = more binding, comparable within an allelic series)"
same,binding signal,MSX2 [7],"9.41 upbm affinity estimate (log intensity, higher = more binding, comparable within an allelic series)"
same,binding signal,MSX2 [8],"9.27 upbm affinity estimate (log intensity, higher = more binding, comparable within an allelic series)"
same,binding signal,PROP1 [9],"6.37 upbm affinity estimate (log intensity, higher = more binding, comparable within an allelic series)"
same,binding signal,PROP1 [10],"6.67 upbm affinity estimate (log intensity, higher = more binding, comparable within an allelic series)"
same,binding signal,HOXB9 [11],"8.54 upbm affinity estimate (log intensity, higher = more binding, comparable within an allelic series)"
same,binding signal,PROP1 [12],"6.37 upbm affinity estimate (log intensity, higher = more binding, comparable within an allelic series)"
same,binding signal,MSX2 [13],"9.4 upbm affinity estimate (log intensity, higher = more binding, comparable within an allelic series)"
same,binding signal,HOXA7 [14],"8.37 upbm affinity estimate (log intensity, higher = more binding, comparable within an allelic series)"
CCTCGTTA,binding signal,VENTX [1],"10.3 upbm affinity estimate (log intensity, higher = more binding, comparable within an allelic series)"
CCCTTCCG,binding signal,VENTX [1],"8.08 upbm affinity estimate (log intensity, higher = more binding, comparable within an allelic series)"
same,binding signal,HOXA4 [15],"9.79 upbm affinity estimate (log intensity, higher = more binding, comparable within an allelic series)"
same,binding signal,VENTX [2],"8.37 upbm affinity estimate (log intensity, higher = more binding, comparable within an allelic series)"
same,binding signal,PRRX1 [16],"9.35 upbm affinity estimate (log intensity, higher = more binding, comparable within an allelic series)"
same,binding signal,VENTX [5],"8.15 upbm affinity estimate (log intensity, higher = more binding, comparable within an allelic series)"
same,binding signal,HOXA4 [17],"9.96 upbm affinity estimate (log intensity, higher = more binding, comparable within an allelic series)"
same,binding signal,HOXA4 [18],"10 upbm affinity estimate (log intensity, higher = more binding, comparable within an allelic series)"
same,binding signal,HOXA4 [19],"10 upbm affinity estimate (log intensity, higher = more binding, comparable within an allelic series)"
same,binding signal,PRRX1 [20],"9.49 upbm affinity estimate (log intensity, higher = more binding, comparable within an allelic series)"
CTGGGACC,binding signal,VENTX [1],"8.08 upbm affinity estimate (log intensity, higher = more binding, comparable within an allelic series)"
same,binding signal,HOXC9 [21],"9.45 upbm affinity estimate (log intensity, higher = more binding, comparable within an allelic series)"
same,binding signal,VENTX [2],"8.05 upbm affinity estimate (log intensity, higher = more binding, comparable within an allelic series)"
same,binding signal,VENTX [5],"8.06 upbm affinity estimate (log intensity, higher = more binding, comparable within an allelic series)"
same,binding signal,HOXC9 [22],"9.59 upbm affinity estimate (log intensity, higher = more binding, comparable within an allelic series)"
same,binding signal,HOXC9 [23],"9.43 upbm affinity estimate (log intensity, higher = more binding, comparable within an allelic series)"
same,binding signal,HOXC9 [24],"9.65 upbm affinity estimate (log intensity, higher = more binding, comparable within an allelic series)"
AATGATAC,binding signal,VENTX [1],"9.95 upbm affinity estimate (log intensity, higher = more binding, comparable within an allelic series)"
same,binding signal,SIX6 [25],"11.5 upbm affinity estimate (log intensity, higher = more binding, comparable within an allelic series)"
same,binding signal,VENTX [2],"10.2 upbm affinity estimate (log intensity, higher = more binding, comparable within an allelic series)"
same,binding signal,SIX6 [26],"10.6 upbm affinity estimate (log intensity, higher = more binding, comparable within an allelic series)"
same,binding signal,SIX6 [27],"11.5 upbm affinity estimate (log intensity, higher = more binding, comparable within an allelic series)"
same,binding signal,SIX6 [28],"10.1 upbm affinity estimate (log intensity, higher = more binding, comparable within an allelic series)"
same,binding signal,VENTX [5],"9.98 upbm affinity estimate (log intensity, higher = more binding, comparable within an allelic series)"
same,binding signal,SIX6 [29],"11 upbm affinity estimate (log intensity, higher = more binding, comparable within an allelic series)"
same,binding signal,SIX6 [30],"11.3 upbm affinity estimate (log intensity, higher = more binding, comparable within an allelic series)"
same,binding signal,SIX6 [31],"10.6 upbm affinity estimate (log intensity, higher = more binding, comparable within an allelic series)"
same,binding signal,SIX6 [32],"11.5 upbm affinity estimate (log intensity, higher = more binding, comparable within an allelic series)"
same,binding signal,SIX6 [33],"11.3 upbm affinity estimate (log intensity, higher = more binding, comparable within an allelic series)"
same,binding signal,SIX6 [34],"11.4 upbm affinity estimate (log intensity, higher = more binding, comparable within an allelic series)"
same,binding signal,SIX6 [35],"11.3 upbm affinity estimate (log intensity, higher = more binding, comparable within an allelic series)"
same,binding signal,SIX6 [36],"11.2 upbm affinity estimate (log intensity, higher = more binding, comparable within an allelic series)"
same,binding signal,SIX6 [37],"11.3 upbm affinity estimate (log intensity, higher = more binding, comparable within an allelic series)"
CCCCCTGA,binding signal,VENTX [1],"7.9 upbm affinity estimate (log intensity, higher = more binding, comparable within an allelic series)"
same,binding signal,HOXC9 [21],"9.31 upbm affinity estimate (log intensity, higher = more binding, comparable within an allelic series)"
same,binding signal,VENTX [2],"7.95 upbm affinity estimate (log intensity, higher = more binding, comparable within an allelic series)"
same,binding signal,VENTX [5],"7.94 upbm affinity estimate (log intensity, higher = more binding, comparable within an allelic series)"
same,binding signal,HOXC9 [22],"9.4 upbm affinity estimate (log intensity, higher = more binding, comparable within an allelic series)"
same,binding signal,ALX1 [38],"6.45 upbm affinity estimate (log intensity, higher = more binding, comparable within an allelic series)"
same,binding signal,HOXC9 [23],"9.32 upbm affinity estimate (log intensity, higher = more binding, comparable within an allelic series)"
same,binding signal,ALX1 [39],"6.47 upbm affinity estimate (log intensity, higher = more binding, comparable within an allelic series)"
same,binding signal,HOXC9 [24],"9.33 upbm affinity estimate (log intensity, higher = more binding, comparable within an allelic series)"
same,binding signal,ALX1 [40],"6.49 upbm affinity estimate (log intensity, higher = more binding, comparable within an allelic series)"
